Results reported in PubChem BioAssay AID493083 (Broad Institute, 2011).
About 95 (4%) of roughly 2,400 compounds were called active. Another 3% or so got no clear call; they are omitted.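 How the source made its calls: active means compounds lowering signal whose fitted AC50 is at most ten times the top tested dose; inconclusive means flat fit with moderate inhibition, or poor curve fit; inactive means the rest.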 Only a sample is shown. Entries with a potency or affinity are not part of this list.

Experiment: decrease of heat-induced HSF-1 GFP reporter, dose response, NIH3T3 R4 cells, GFP/RFP, cherry-pick, set 3 (AID 493083)
Conditions: NIH3T3 R4 HSF-1 GFP reporter, heat shock, 48 h; series mostly up to 19.5 µM

outcome, inactive:
CCC(C(=O)OCC(=O)Nc1cc(Cl)ccc1Cl)c1ccccc1 (stereo not given)
Cc1cc(Nc2cccc(Cl)c2)nc(-c2ccccc2O)n1
O=C(O)c1cccc(Nc2ccnc(Nc3cccc(C(=O)O)c3)n2)c1
CC(=O)NC(=S)Nc1cccc(S(=O)(=O)NC2=NCCC2)c1
Cn1c(=O)c2ncn(CC(=O)Nc3ccc4c5c(cccc35)CC4)c2n(C)c1=O
COc1ccc(OCCN2C(=O)c3ccccc3C2=O)cc1
CCN(CC)C(=O)CN1C(=O)/C(=C/c2ccccc2)SC1=S
CC(C)N1CCC(N2CCN(C3CCCC3)CC2CCO)CC1 (stereo not given)
CC(CCc1ccccc1)NC(=O)CCNS(=O)(=O)c1ccccc1 (stereo not given)
CCCC(C)NS(=O)(=O)c1ccccc1 (stereo not given)
Cc1ccc(-c2nnn(CC(=O)N(Cc3cccs3)C(C(=O)NC3CCCC3)c3ccncc3)n2)cc1 (stereo not given)
CCCN(CCC)S(=O)(=O)c1ccc(NC(=O)c2cc(C(=O)OC)cc([N+](=O)[O-])c2)cc1
NC(=O)CC(NC(=O)Cc1ccc(Cl)cc1)c1ccc(NC2CCCCCC2)c([N+](=O)[O-])c1 (stereo not given)
Cc1cc(C)cc(SCc2noc(C(=O)NCc3ccccc3)c2C(=O)NCc2ccccc2)c1
O=[N+]([O-])c1ccccc1CCc1cnc(Cl)s1
O=C(CNC(=O)C1CCCCC1)NC1=NCCS1
CC(C)(C)N1[C@@H](CC(=O)O)c2cc(C(F)(F)F)ccc2S1(=O)=O
Cc1cc(C)n(-c2ccc(NC(=O)C3CCCCN3C(=O)c3ccoc3C)cc2)n1 (stereo not given)
COc1ccc(C(C(=O)NC2CCCCC2)N(C(=O)CCl)c2cccc(Cl)c2)cc1 (stereo not given)
COc1ccc(C(C)NC(=S)NC2CCCCC2)cc1OC (stereo not given)
O=C1N=C(N2CCCC2)S/C1=C\C=C\c1ccccc1
Cc1nn2c(CN(C(=O)CN3CCOCC3)c3ccccc3)nnc2c2ccccc12
O=C(CCCCn1c(=O)[nH]c2ccsc2c1=O)NCc1cccnc1
CCCC(=O)Nc1cccc(NC(=O)c2cccc([N+](=O)[O-])c2C)c1
CCOC(=O)/C(C#N)=C/c1cc(C)n(-c2ccccc2)c1C
Cc1cccc(NC(=O)c2sc(-c3ccccc3)nc2-c2ccc([N+](=O)[O-])cc2)c1
CCCCNC(=O)C(c1ccc(OCC(=O)OC)c(C(=O)OC)c1)N(CCc1c[nH]c2ccccc12)C(=O)CCCCCN1C(=O)NC(c2ccc(-c3ccccc3)cc2)C(C(=O)OCc2ccccc2)=C1C (stereo not given)
CC1=C(C(=O)Nc2ccccc2)C(c2cc(CN3CCOCC3)cs2)C2=C(CCCC2=O)N1 (stereo not given)
COC(=O)C1(Cc2ccccc2)NC(c2ccccc2C)C2C(=O)N(c3ccc4c(c3)OCO4)C(=O)C21 (stereo not given)
CCN(C(=O)COC(=O)/C=C/c1ccccc1)C1CCCCC1
Cc1cccc(N(Cc2ccccc2)C(=O)CCl)c1
CC(C)(C)C(CN1CCCC1)OC(=O)c1ccccc1 (stereo not given)
COc1ccc(OC)c(N=C2SCCCN2C(=O)c2ccc(N3C(=O)CCC3=O)cc2)c1
CCOc1ccc(CCNC(=O)c2nn(C)c3c2CS(=O)(=O)c2ccccc2-3)cc1
Cc1cc(C)c2cc(CN(CCN(C)C)C(=O)Nc3ccccc3Cl)c(=O)[nH]c2c1
Cc1ccc(C(=O)N2CCCC(Nc3ccc(F)cc3)C2)cc1C (stereo not given)
Cc1ccc(-n2ncc3c(NCc4ccc5c(c4)OCO5)ncnc32)c(C)c1
Nc1ccccc1SCC(=O)Nc1ccc2c(c1)OCCO2
CC(=O)c1ccc(NC(=O)c2cnn3ccccc23)cc1
Cc1cc(/C([O-])=C(/C(=S)Nc2ccccc2)[n+]2ccccc2)c(C)n1-c1ccccc1
NC(=O)COC(=O)c1cc(=O)[nH]c2ccccc12
COc1ccc(NC(=O)CN(C)CC(=O)Nc2ccc3c(c2)CCC3)cc1
CCO[C@@H]1OC(C(=O)NCc2ccccc2)=C[C@H](c2ccc3c(c2)OCO3)[C@H]1CCCO
CC[n+]1c(/C=C/c2cc([N+](=O)[O-])ccc2O)ccc2ccccc21
COc1ccc(N2CCN(S(=O)(=O)c3cc4c(cc3C)N(C(C)=O)CCO4)CC2)cc1
COc1ccc(NC(=O)CCN2CCN(S(=O)(=O)c3ccc(OC)cc3)CC2)cc1
Cc1cc(NC(=O)C2C3C(=O)N(Cc4ccc(Cl)cc4)C(C(=O)NC(C)(C)C)C34C=CC2(C)O4)no1 (stereo not given)
COc1cc(OC)c(NC(=O)CN(C)S(=O)(=O)c2ccc3[nH]c(=O)oc3c2)cc1Cl
O=C(CCl)NC(Cc1ccccc1)c1ccccc1 (stereo not given)
O=C(CCl)Nc1ccccc1C(=O)c1ccccc1
O=C1C2CCCN2c2ccc(S(=O)(=O)N3CCOCC3)cc2N1Cc1cccc(C(F)(F)F)c1 (stereo not given)
O=C(CSc1nnc(CNC(=O)c2cccs2)o1)NCc1ccc(F)cc1
COCCNC(=O)CSC1=N/C(=C/c2ccc(Cl)c(Cl)c2)C(=O)N1c1ccccc1F
CC(C)Sc1nc(SCC(=O)NCc2ccco2)c2c3c(sc2n1)COC(C)(C)C3
CCOC(=O)N1CCN(C(=S)Nc2ccc(C)cc2C)CC1
CC1CCCN(S(=O)(=O)c2ccc(Br)s2)C1 (stereo not given)
CN(C)c1ccc(/C=N/NC(=O)C2COc3ccccc3O2)o1 (stereo not given)
Cc1ccc(Cl)cc1NC(=O)C1COc2ccccc2O1 (stereo not given)
O=S(=O)(Cc1cc(Oc2ccccc2)nc(-c2ccccc2)n1)c1ccccc1
O=C(O)C(=O)Nc1ccc(NC(=O)C(c2ccccc2)c2ccccc2)cc1
CCCS(=O)(=O)N1CCc2cc(OC)c(OC)cc2C1
Nc1ncnc2nc(N3CCN(C(=O)c4ccccc4)CC3)[nH]c12
O=C(CSC(=S)N1CCOCC1)Nc1nc(-c2ccccc2)c(-c2ccccc2)o1
Nc1nc(Cl)nc2c1ncn2C1CC(O)C(CO)O1 (stereo not given)
CN1CCN(S(=O)(=O)c2cccc(C(=O)NCCC3=CCCCC3)c2)CC1
